Among all 5,500 compounds or so, about 2,000 (36%) were called active. Roughly 18% stayed inconclusive and do not appear here. No stated cut-off is given here; in the data, active means normalized growth mostly below about 0.91 (no sharp cut-off); inconclusive means no clear call, values can overlap the other calls; inactive means mostly above about 0.92. The list shows a part of the results.
Assay: chemical genetic growth profiling, strain panel (AID 1159580);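 further: tested at 20 µM; growth read once vehicle control cultures reached saturation at 30 °C; 1 = growth at the plate median or of vehicle wells; lower values mean less growth of the strain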
Details: growth OD
[1] = S. cerevisiae deletion strains, locus YDL101C, strain DUN1, hits give low values
[2] = S. cerevisiae deletion strains, locus YHR030C, strain SLT2, hits give low values

Measured: normalized growth

Cc1cc(C)cc(Sc2ccc3nnc(-c4ccccc4)n3n2)c1
inactive: S. cerevisiae deletion strains, locus YAR019C, strain CDC15, hits give low values 0.983 | S. cerevisiae deletion strains, locus YBL105C, strain PKC1, hits give low values 0.988 | S. cerevisiae deletion strains, locus YBR135W, strain CKS1, hits give low values 0.984 | S. cerevisiae deletion strains, locus YBR136W, strain MEC1, hits give low values 0.977 | S. cerevisiae deletion strains, locus YBR160W, strain CDC28, hits give low values 0.988 | S. cerevisiae deletion strains, locus YDL017W, strain CDC7, hits give low values 0.986 | S. cerevisiae deletion strains, locus YDL028C, strain MPS1, hits give low values 1 | [1] 0.973 | S. cerevisiae deletion strains, locus YDL108W, strain KIN28, hits give low values 0.993 | S. cerevisiae deletion strains, locus YDL132W, strain cdc53, hits give low values 0.977 | S. cerevisiae deletion strains, locus YDL214C, strain PRR2, hits give low values 0.998 | S. cerevisiae deletion strains, locus YDR052C, strain DBF4, hits give low values 0.986 | S. cerevisiae deletion strains, locus YDR054C, strain cdc34, hits give low values 0.975 | S. cerevisiae deletion strains, locus YDR226W, strain ADK1, hits give low values 0.982 | S. cerevisiae deletion strains, locus YDR477W, strain SNF1, hits give low values 0.99 | S. cerevisiae deletion strains, locus YER123W, strain YCK3, hits give low values 0.972 | S. cerevisiae deletion strains, locus YER133W, strain GLC7, hits give low values 0.978 | S. cerevisiae deletion strains, locus YFL009W, strain cdc4, hits give low values 0.979 | S. cerevisiae deletion strains, locus YFL029C, strain CAK1, hits give low values 0.984 | S. cerevisiae deletion strains, locus YFR003C, strain YPI1, hits give low values 0.991 | S. cerevisiae deletion strains, locus YFR019W, strain FAB1, hits give low values 0.962 | S. cerevisiae deletion strains, locus YFR028C, strain CDC14, hits give low values 0.987 | S. cerevisiae deletion strains, locus YGR040W, strain KSS1, hits give low values 0.991 | S. cerevisiae deletion strains, locus YGR052W, strain FMP48, hits give low values 1.09 | S. cerevisiae deletion strains, locus YGR092W, strain DBF2, hits give low values 0.977 | [2] 1.08 | S. cerevisiae deletion strains, locus YHR079C, strain IRE1, hits give low values 1.07 | S. cerevisiae deletion strains, locus YHR082C, strain KSP1, hits give low values 1.07 | S. cerevisiae deletion strains, locus YHR205W, strain SCH9, hits give low values 0.988 | S. cerevisiae deletion strains, locus YIL147C, strain SLN1, hits give low values 1 | S. cerevisiae deletion strains, locus YJL095W, strain BCK1, hits give low values 1.06 | S. cerevisiae deletion strains, locus YJL128C, strain PBS2, hits give low values 0.933 | S. cerevisiae deletion strains, locus YJL157C, strain FAR1, hits give low values 0.982 | S. cerevisiae deletion strains, locus YJR016C, strain ILV3, hits give low values 0.979 | S. cerevisiae deletion strains, locus YJR066W, strain TOR1 (second series), hits give low values 0.942 | S. cerevisiae deletion strains, locus YJR066W, strain TOR1, hits give low values 1.11 | S. cerevisiae deletion strains, locus YKL048C, strain ELM1, hits give low values 0.979 | S. cerevisiae deletion strains, locus YKL067W, strain YNK1, hits give low values 0.999 | S. cerevisiae deletion strains, locus YKL101W, strain HSL1, hits give low values 0.986 | S. cerevisiae deletion strains, locus YKL193C, strain SDS22, hits give low values 0.983 | S. cerevisiae deletion strains, locus YKL203C, strain TOR2, hits give low values 1.06 | S. cerevisiae deletion strains, locus YLR113W, strain HOG1, hits give low values 0.978 | S. cerevisiae deletion strains, locus YLR133W, strain CKI1, hits give low values 0.998 | S. cerevisiae deletion strains, locus YLR403W, strain SFP1, hits give low values 1 | S. cerevisiae deletion strains, locus YML070W, strain DAK1, hits give low values 0.983 | S. cerevisiae deletion strains, locus YMR001C, strain CDC5, hits give low values 0.981 | S. cerevisiae deletion strains, locus YMR205C, strain PFK2 (second series), hits give low values 0.997 | S. cerevisiae deletion strains, locus YMR277W, strain FCP1, hits give low values 0.986 | S. cerevisiae deletion strains, locus YNL006W, strain LST8, hits give low values 0.998 | S. cerevisiae deletion strains, locus YNL020C, strain ARK1, hits give low values 1 | S. cerevisiae deletion strains, locus YNL161W, strain CBK1, hits give low values 0.986 | S. cerevisiae deletion strains, locus YNL183C, strain NPR1, hits give low values 1.1 | S. cerevisiae deletion strains, locus YNL207W, strain RIO2, hits give low values 0.989 | S. cerevisiae deletion strains, locus YNL222W, strain SSU72, hits give low values 0.983 | S. cerevisiae deletion strains, locus YNL307C, strain MCK1 (second series), hits give low values 0.995 | S. cerevisiae deletion strains, locus YOL078W, strain AVO1, hits give low values 0.992 | S. cerevisiae deletion strains, locus YOL136C, strain PFK27, hits give low values 0.995 | S. cerevisiae deletion strains, locus YOR061W, strain CKA2, hits give low values 0.986 | S. cerevisiae deletion strains, locus YOR119C, strain RIO1, hits give low values 0.993 | S. cerevisiae deletion strains, locus YOR231W, strain MKK1, hits give low values 1.05 | S. cerevisiae deletion strains, locus YOR329C, strain SCD5, hits give low values 0.985 | S. cerevisiae deletion strains, locus YPL031C, strain PHO85, hits give low values 0.978 | S. cerevisiae deletion strains, locus YPL153C, strain RAD53, hits give low values 0.944 | S. cerevisiae deletion strains, locus YPL204W, strain HRR25, hits give low values 0.965 | S. cerevisiae deletion strains, locus YPL209C, strain IPL1, hits give low values 0.985 | S. cerevisiae deletion strains, locus YPL256C, strain CLN2, hits give low values 1.04 | S. cerevisiae deletion strains, locus YPR025C, strain CCL1, hits give low values 0.984 | S. cerevisiae deletion strains, locus YPR106W, strain ISR1, hits give low values 0.977 | S. cerevisiae deletion strains, locus YPR111W, strain DBF20, hits give low values 0.982 | S. cerevisiae deletion strains, strain NNK1, hits give low values 0.98 | S. cerevisiae deletion strains, strain TSCII, hits give low values 0.982

O=C(CCc1nc(-c2ccc(Cl)cc2)no1)NNS(=O)(=O)c1cc(Cl)c(Cl)cc1Cl
inactive: S. cerevisiae deletion strains, locus YAL013W, strain DEP1, hits give low values 1.01 | S. cerevisiae deletion strains, locus YBR229C, strain ROT2, hits give low values 1.01 | S. cerevisiae deletion strains, locus YCL061C, strain MRC1, hits give low values 1.01 | [1] 1.03 | S. cerevisiae deletion strains, locus YDL134C, strain PPH21, hits give low values 1 | S. cerevisiae deletion strains, locus YDR150W, strain NUM1, hits give low values 0.998 | S. cerevisiae deletion strains, locus YEL061C, strain CIN8, hits give low values 0.961 | S. cerevisiae deletion strains, locus YGR078C, strain PAC10, hits give low values 1.02 | [2] 0.98 | S. cerevisiae deletion strains, locus YHR087W, strain rtc3, hits give low values 0.958 | S. cerevisiae deletion strains, locus YJR043C, strain POL32, hits give low values 0.999 | S. cerevisiae deletion strains, locus YJR075W, strain HOC1, hits give low values 0.994 | S. cerevisiae deletion strains, locus YLR039C, strain RIC1, hits give low values 0.971 | S. cerevisiae deletion strains, locus YLR058C, strain SHM2 (second series), hits give low values 1.01 | S. cerevisiae deletion strains, locus YLR085C, strain ARP6, hits give low values 1 | S. cerevisiae deletion strains, locus YLR262C, strain YPT6, hits give low values 1.03 | S. cerevisiae deletion strains, locus YML094W, strain GIM5, hits give low values 0.968 | S. cerevisiae deletion strains, locus YMR219W, strain ESC1, hits give low values 1 | S. cerevisiae deletion strains, locus YMR263W, strain SAP30, hits give low values 1.01 | S. cerevisiae deletion strains, locus YNL153C, strain GIM3, hits give low values 1 | S. cerevisiae deletion strains, locus YNL298W, strain CLA4 (second series), hits give low values 0.993 | S. cerevisiae deletion strains, locus YNL322C, strain KRE1, hits give low values 1.02 | S. cerevisiae deletion strains, locus YNR030W, strain Alg12, hits give low values 1.03 | S. cerevisiae deletion strains, locus YOL006C, strain TOP1, hits give low values 1.02 | S. cerevisiae deletion strains, locus YPL055C, strain LGE1, hits give low values 0.973 | S. cerevisiae deletion strains, locus YPL241C, strain CIN2, hits give low values 1.04 | S. cerevisiae deletion strains, locus YPR135W, strain CTF4, hits give low values 1.03 | S. cerevisiae strains, strain wild type, hits give low values 1

Source: PubChem BioAssay AID1159580 (chemical genetic matrix, 2015)
